Shown are actives, neighbours in structure and some others; about 5.9% of the full set was active somewhere.
GLP1R cytotox – qHTS of GLP-1 Receptor Inverse Agonists: Cytotox Screen | HEK293 cAMP-luciferase reporter cells, luminescence, 24 h | Potency, µM (highest dose often 38.3 µM), without a hit: at the highest dose activity change, negative = inhibition, most hits filed as inhibitors | hit rate 0.13% among 410,000 | AID 624418, 2012;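 also: loss of luciferase light is scored as toxicity; % is scaled to controls: 0 for no effect and ±100 for the full control effect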
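Here, cytotoxicity is scored as loss of luminescence. The MLSMR collection was tested on cells seeded in medium containing 10% Nu serum, with a 24 hr compound exposure preceded by 12 hours of culture.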
GLP1R ag – qHTS of GLP-1 Receptor Agonists | AID 624172, 2012 | Glucagon-like peptide 1 receptor (Homo sapiens), P43220 | HEK293 GLP-1R CRE-luciferase, luminescence, 4-6 h; cells express a hypersensitive GLP-1R form | Potency, µM (doses to about 45.6 µM), inactives show at the top dose activation, usual class: activators | hit rate 0.007% among 380,000; also: % of control where 0% means no effect
GLP1R inv ag – qHTS of GLP-1 Receptor Inverse Agonists (Inhibition Mode). Glucagon-like peptide 1 receptor (Homo sapiens), P43220. hit rate 1.6% among 410,000. Potency, µM (series often up to 38.3 µM), without a hit: at the highest dose activity change, negative = inhibition, most hits filed as inhibitors. HEK293 GLP-1R CRE-luciferase, luminescence, 24 h; GLP-1R form is constitutively active; also: % is scaled to controls: 0 for no effect and ±100 for the full control effect; nearly all actives have a fitted effect of over 55% in size
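HEK293 cells stably co-expressing constitutively active GLP-1R and a cAMP-responsive luciferase reporter were seeded in DMEM with 10% Nu serum, given compounds after 12 h, and incubated 24 h at 37 deg C. Luminescence was then read.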
VP16 counter – VP16 counterscreen qHTS for inhibitors of ROR gamma transcriptional activity; Drosophila S2 Gal4-VP16 UAS-luciferase, luminescence, 20 h; Potency, µM (top dose mostly 53.6 µM), for inactives: top-dose activity, negative = inhibition, usual class: inhibitors; hit rate 3.5% among 310,000; AID 2546, 2010;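 also: Gal4-VP16 expression switched on by copper sulfate through the metallothionein promoter; % is scaled to controls: 0 for no effect and ±100 for the full control effect; nearly all actives have a fitted effect of over 50% in size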
RORgamma inh – qHTS for inhibitors of ROR gamma transcriptional activity; Nuclear receptor ROR-gamma (Mus musculus), P51450; Drosophila S2 Gal4-RORgamma UAS-luciferase reporter, 20 h; Potency, µM (titrated, usually from 53.6 µM), without a hit: top-dose activity change, negative = inhibition, usual class: inhibitors; hit rate 5.4% among 310,000; also: % is scaled to controls: 0 for no effect and ±100 for the full control effect; nearly all actives have a fitted effect of over 60% in size
Target sequence (P51450 whole entry, looked up, the tested form may be a part): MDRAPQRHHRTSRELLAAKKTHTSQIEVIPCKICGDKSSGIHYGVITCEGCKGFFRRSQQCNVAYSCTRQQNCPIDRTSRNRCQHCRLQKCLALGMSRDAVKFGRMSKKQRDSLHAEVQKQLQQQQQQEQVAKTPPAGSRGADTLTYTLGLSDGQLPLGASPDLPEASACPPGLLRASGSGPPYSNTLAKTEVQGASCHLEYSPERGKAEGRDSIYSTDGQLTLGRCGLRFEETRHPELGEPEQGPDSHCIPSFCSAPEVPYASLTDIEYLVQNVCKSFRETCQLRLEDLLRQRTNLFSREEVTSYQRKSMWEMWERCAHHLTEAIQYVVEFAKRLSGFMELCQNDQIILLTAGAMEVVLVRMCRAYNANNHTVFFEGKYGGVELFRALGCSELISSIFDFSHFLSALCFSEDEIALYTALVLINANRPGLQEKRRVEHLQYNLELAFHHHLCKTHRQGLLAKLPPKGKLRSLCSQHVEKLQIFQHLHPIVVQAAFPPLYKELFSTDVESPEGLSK
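In this cell-based reporter format, copper sulfate (700 uM final) drives Gal4–ROR gamma fusion expression from a metallothionein promoter in Drosophila Schneider cells; compounds preincubated 1 hr, reporter read after 20 hr at ambient temperature.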
Starred values were filed as active, the others as inactive; i = inactive; ? = inconclusive; . = no result given; [ ] = another dose, or the depositor's remark. Calls follow the shape of the dose curve; as a rule, active = well fitted curve in the direction sought with a large enough effect; inconclusive = small, poorly fitted or top-dose-only effect, or another doubt; inactive = no such curve, though single readings can be large; an effect the other way counts as inactive or inconclusive. Potency is read from the fitted curve at half-maximal effect.

SMILES | GLP1R cytotox | GLP1R ag | GLP1R inv ag | VP16 counter | RORgamma inh
CNc1cc(OC)c(C(=O)N[C@@H]2CCN(Cc3ccccc3)[C@H]2C)cc1Cl | . | 8.0% | . | -0.8% | 2.3%
O=C(NCCSc1c(-c2ccc(Br)cc2)[nH]c2ccccc12)c1ccc(S(=O)(=O)N2CCOCC2)cc1 | -2.7% | . | -26.3% | . | .
Cc1cc(C)c2c(=O)n(CC(=O)NCCCN3CCN(c4ccccc4F)CC3)sc2n1 | ? | -4.8% | ? | 5.01µM* | 3.55µM*
COc1cccc(C(=O)Nc2cccc(-c3cn4ccsc4n3)c2)c1OC | -13.0% | . | 2.6% | . | .
O=C(CCn1c(=O)c2ccccc2n(Cc2ccccc2)c1=O)NC1CCN(Cc2ccccc2)CC1 | -26.1% | 6.8% | -5.3% | -4.1% | 0.112µM*
CCN1C(=O)[C@H]2[C@H]3[C@H](O)[C@H](O)C/C(=N/OC[C@@H]4O[C@H](c5ccccc5)C=C[C@@H]4Oc4ccc(OC)cc4)[C@@H]3CC[C@@H]2C1=O | . | . | . | 9.2%[10 µM] | 9.4%[10 µM]
NC(=S)N/N=C1\CCOc2ccc(F)cc21 | ? | 7.9% | ? | 22.4µM* | 5.01µM*
COc1ccc(OC)c(NC(=O)c2cc3c(s2)-c2ccccc2SC3)c1 | 15.9% | . | 1.4% | . | .
C=C(C)C(=O)OCCCCCC | . | . | . | -0.4% | -33.2%
N#CCCN(Cc1ccccc1)C(=S)Nc1ccc(F)cc1 | 2.7% | 7.9% | -8.5% | -7.4% | 0.2%
CCc1nnc2n1N(C(C)=O)C(c1ccc(C(C)(C)C)cc1)=C(C(C)=O)S2 | -28.7% | . | ? | . | .
COc1ccc(OCCn2c(NC(=O)c3ccc(OC)cc3)nc3ccccc32)cc1 | 5.0% | . | 8.8% | . | .
CCN(CC(=O)Nc1c(F)cccc1F)C(=O)c1cc(-c2cccs2)nn1-c1ccccc1 | ? | -17.2% | 10µM* | . | .
CS(=O)(=O)c1ccc(C(=O)NCCN2C(=O)S/C(=C\c3cccnc3)C2=O)cc1[N+](=O)[O-] | ? | -6.4% | ? | ? | 5.62µM*
CC(=N\NC(=O)c1ccccc1)/C(=N/O)C(=O)Nc1ccccc1 | ? | 5.3% | ? | ? | 5.01µM*
Cn1c(-c2sccc2OCc2ccc(Cl)cc2Cl)n[nH]c1=S | -1.6% | 3.4% | ? | 7.08µM* | 2.82µM*
Cc1ccc(-n2nnnc2C(Cl)(Cl)c2nnnn2-c2ccc(C)cc2)cc1 | 0.7% | 3.5% | 0.0% | 7.08µM* | 17.8µM*
O=C(Nc1ccc(Cl)c(-c2nc3ccccc3o2)c1)c1cccc2c(Cl)cccc12 | 2.4% | . | 1.4% | . | .
COc1ccc(C(=O)c2sc(NC(C)C)nc2N)cc1OC | -26.1% | -39.5% | 0.5% | ? | -28.4%
Cn1ccnc1C1CCCCN1Cc1nc(-c2ccc(Cl)cc2)no1 (configuration not stated) | 2.0% | 11.9% | -12.2% | ? | 10µM*
COc1ccc2c(c1)c(CC(=O)NCc1ccc3c(c1)OCO3)c(C)n2C(=O)c1ccc(Cl)cc1 | . | . | . | -3.5% | 33.6%
COC(=O)c1ccccc1NC(=O)CCCn1c(=O)c2cccn2c2cccnc21 | 23.6% | . | 5.3% | . | .
COc1cccc(/C=N/NC(=S)Nc2cccc(C(=O)O)c2)c1 | 17.9% | -3.1% | -8.8% | -16.4% | 10µM*
COc1ccccc1NC(=S)NCCc1ccc(OC)c(OC)c1 | -2.7% | 11.8% | 30.6% | -12.5% | ?
COc1ccc(OC)c(CNC(=O)Cc2ccc(NC(=O)N3CCSc4ncccc43)cc2)c1 | 3.2% | . | -2.9% | . | .
SMILES | GLP1R cytotox | GLP1R ag | GLP1R inv ag | VP16 counter | RORgamma inh
CCN(CC)CCCNC(=O)CCC(=O)Nc1ccc2nc(N3CCCCC3)cc(C)c2c1 | -13.0% | 20.4% | ? | -7.3% | 2.8%
Cc1cc(C)cc(NC(=S)N2CCN(c3ncc(C(F)(F)F)cc3Cl)CC2)c1 | -5.5% | 5.5% | -28.5% | -25.7% | 3.55µM*
COc1ccc2nc3c(cc2c1)Cc1ccccc1-3 | . | . | . | 2.51µM* | 2.51µM*
COc1ccc(C(=O)Nc2cc(C(C)=O)c(C)oc2=O)cc1 | -6.9% | 9.7% | 67.9% | ? | 11.2µM*
O=C(N/N=C/c1ccccc1OCc1ccccc1Cl)c1cccnc1 | -15.3% | 21.5% | ? | -5.7% | ?
O=C(NCc1ccccc1)C(c1ccc(C(F)(F)F)cc1)n1c(=O)c(-c2cc3ccccc3[nH]2)nc2ccccc21 (configuration not stated) | i | . | 4.47µM* | . | .
CC(C)c1cccc2nc3c(c([Si](C)(C)C(C)(C)C)c12)Cn1c-3cccc1=O | . | . | . | 0.4% | 10.2%
O=C(CCC(=O)Nc1ccc(F)cc1)N/N=C/c1ccccc1O | 3.8% | -0.3% | ? | -23.6% | 14.1µM*
CCOC(=O)c1oc2ccc(/C=N/O)c(Cl)c2c1C | 14.2% | 22.2% | 108.1% | 3.16µM* | 0.562µM*
S=c1[nH]nc(Cc2n[nH]c(=S)n2-c2ccccc2)n1-c1ccccc1 | 0.9% | -4.3% | 0.1% | -14.2% | 22.9%
CSC(SC)=C(C#N)C(=O)c1ccccc1 | ? | -0.6% | ? | 11.2µM* | -73.9%
CN(c1ccccc1)S(=O)(=O)c1ccc(C(=O)Nc2nnc(-c3ccco3)o2)cc1 | -2.5% | -1.8% | -24.6% | 1.12µM* | 0.708µM*
OC[C@@H]1O[C@@H](n2cnc3c(N[C@H]4CCC[C@@H]4O)ncnc32)[C@H](O)[C@H]1O | . | . | . | -3.3% | -0.4%
O=C(CCCN1CCN(c2ccc(F)cc2)CC1)NC1c2ccccc2CSc2ccccc21 (configuration not stated) | . | 7.3% | . | . | .
COC(=O)C/C=C/[C@@H](C)[C@H](NC(=O)OCC(Cl)(Cl)Cl)c1ccc2ccccc2c1 | . | . | . | 1.1% | 12.4%
NC(=S)N/N=C\c1ccccc1OCc1ccccc1 | ? | -2.4% | 5.62µM* | 3.55µM* | 2.24µM*
Cc1ccc(-n2c(-c3ccccc3)n[nH]c2=S)c(C)c1 | 10µM* | -5.9% | ? | 4.47µM* | 5.01µM*
O=C(/C=C/c1ccccc1)CC(=O)c1ccccc1O | 7.6% | -1.0% | ? | 11.2µM* | ?
Fc1ccc(-n2ncc3c(N4CCN(c5ccccc5F)CC4)ncnc32)cc1 | 8.8% | . | -1.1% | . | .
CSCC[C@@H]1NC(=O)[C@@H](NC(=O)[C@H](CCCNC(=N)N)NC(=O)[C@H](CC(C)C)NC(=O)[C@H](CCSC)NC(=O)[C@H](CC(=O)O)NC(=O)[C@H](Cc2ccccc2)NC(=O)[C@@H](N)CC(=O)O)CSSC[C@@H](C(=O)N[C@@H](Cc2c[nH]c3ccccc23)C(=O)N[C@@H](CCC(N)=O)C(=O)N[C@@H](Cc2ccc(O)cc2)C(=O)O)NC(=O)[C@@H]2CCCN2C(=O)[C@H](CCCNC(=N)N)NC(=O)[C@H](Cc2ccccc2)NC(=O)[C@H](C(C)C)NC(=O)[C@H](CCCNC(=N)N)NC(=O)CNC(=O)[C@H](CC(C)C)NC1=O | . | . | . | -4.9% | 21.1%

Source: PubChem
